{"source": "PubChem BioAssay (NCATS)", "note": "Results filed as inconclusive are left out. Active and inactive are the calls of the source. Calls come from the whole dose curve; as a rule, active = well fitted cell-killing curve with a large enough effect; inconclusive = small, poorly fitted or top-dose-only effect, or effect the other way; inactive = no such curve, though single readings can be large or run the other way. Non-standard residues stand in square brackets, D forms with d. Residues, ends and D or L forms follow the SMILES beside them. *: point of attachment. Nva = CCC[C@H](N)C(=O)O; Cbz = O=C(OCc1ccccc1)*", "data": [{"assay": "Quantitative High-Throughput drug screen in 47 multiple myeloma cell lines against the NCATS MIPE library collection: MMM1_PLB cell viability assay (AID 1918976); note: nearly all actives have a fitted effect of over 35% in size; note: potency is the fitted concentration of half-maximal effect", "conditions": "MMM1 myeloma cells viability, CellTiter-Glo, 48 h; series mostly up to 45.8 µM; viability (% of control): at the top concentration", "excerpt": "PI: Beverly A. Mock Ph.D.\nLaboratory of Cancer Biology and Genetics,\nCenter for Cancer Research, National Cancer Institute,\nNational Institute of Health, Bethesda, Maryland\nDrug resistance and disease progression are common in multiple myeloma (MM) patients, underscoring the need for new therapeutic combinations. […] We hypothesized that effective combinations would reduce MYC expression and enhance p16 activity. […] These preclinical data identify potentially useful drug combinations for evaluation in drug-resistant MM and reveal potential mechanisms of combined drug sensitivity.\nDescribed herein is the primary MIPE qHTS used to cherrypick compounds. Validated compounds were then further tested for potential synergistic activiy.\n[1] Peat TJ, Gaikwad SM, Dubois W, Gyabaah-Kessie N, Zhang S, Gorjifard S, Phyo Z, Andres M, Hughitt VK, Simpson RM, Miller MA, Girvin AT, Taylor A, Williams D, D'Antonio N, Zhang Y, Rajagopalan A, Flietner E, Wilson K, Zhang X, Shinn P, Klumpp-Thomas C, McKnight C, Itkin Z, Chen L, Kazandijian D, Zhang J, Michalowski AM, Simmons JK, Keats J, Thomas CJ, Mock BA. Drug combinations identified by high-throughput screening promote cell cycle transition and upregulate Smad pathways in myeloma. Cancer Lett. 2023 Aug 1;568:216284. doi: 10.1016/j.canlet.2023.216284. Epub 2023 Jun 24. PMID: 37356470; PMCID: PMC10408729.\nSEQUENCE No. (e.g., 1, 2, 3, etc.); […] (e.g., Cells, Incubation, Reagent, etc.); VALUE and DESCRIPTION.\n1; Cells; 5 uL; white, solid bottom 1536-well Greiner assay plate.\n2; Compounds; 23 nL; Kalypsis pin tool (Wako USA) equipped with a 1536-well pin head to transfer to the assay plates.\n3; Incubation; 48 hours; 37C incubation.\n4; Reagent;5uL; CellTiter Glo (Promega).\n5; Detector; 425V; Luminescence; Viewlux PerkinElmer.\nNOTES (numbers refer to Sequence numbers above)\n1. The cell-based screening methods employed in this study were like those previously published. Briefly, the corresponding myeloma cell lines were screened in 1,536-well plates with 500 cells, 5-uL per well for inhibition of cell viability (assessed by measuring ATP levels with CellTiterGlo).\n2. NCATS MIPE 4.0 library of approved and investigational drugs were added using the Kalypsis pin tool. Wells treated with DMSO only for 100% viability and media only for 0% viability were used as controls.\n3. The assay plates were covered and incubated for 48 hours in a 37C, 5% CO2 incubator with controlled humidity.\n4. After 48 hours, CellTilter-GloTM luminescent substrate mix (Promega) reagent was added to the assay plate and plates we incubated for 5 min at room temperature.\n5. Signal was measured as median relative luminescence units on a ViewLux (PerkinElmer) multiplate reader.\n[1] Heske CM, Davis MI, Baumgart JT, Wilson K, Gormally MV, Chen L, Zhang X, Ceribelli M, Duveau DY, Guha R, Ferrer M, Arnaldez FI, Ji J, Tran HL, Zhang Y, Mendoza A, Helman LJ, Thomas CJ. Matrix Screen Identifies Synergistic Combination of PARP Inhibitors and Nicotinamide Phosphoribosyltransferase (NAMPT) Inhibitors in Ewing Sarcoma. Clin Cancer Res. 2017 Dec 1;23(23):7301-7311. doi: 10.1158/1078-0432.CCR-17-1121. Epub 2017 Sep 12. PMID: 28899971; PMCID: PMC6636827.", "values": [{"smiles": "CCC[C@@H](C=O)NC(=O)[C@H](CC(C)C)NC(=O)[C@H](CC(C)C)NC(=O)OCc1ccccc1", "note": "(Cbz-Leu-Leu-[Nva]-aldehyde)", "Potency": "3.72 µM (active)"}, {"smiles": "C=CC[C@@H]1C=C(C)C[C@H](C)C[C@H](OC)[C@H]2O[C@@](O)(C(=O)C(=O)N3CCCC[C@H]3C(=O)O[C@H](C(C)=C[C@@H]3CC[C@H](O)[C@H](OC)C3)[C@@H](C)[C@@H](O)CC1=O)[C@@H](C)C[C@@H]2OC", "Potency": "3.32 µM (active)"}, {"smiles": "C=CC(=O)N1CCc2ccc(-n3c(=O)ccc4cnc5ccc(-c6cnn(C)c6)cc5c43)cc21", "Potency": "1.87 µM (active)"}, {"smiles": "c1coc(CNc2ncnc3nc[nH]c23)c1", "Potency": "1.87 µM (active)"}, {"smiles": "CN[C@@H]1C[C@H]2O[C@@](C)([C@H]1OC)n1c3ccccc3c3c4c(c5c6ccccc6n2c5c31)C(=O)N[C@H]4O", "Potency": "1.48 µM (active)"}, {"smiles": "COc1cc([C@@H]2c3cc4c(cc3[C@H](O)[C@H]3COC(=O)[C@@H]23)OCO4)cc(OC)c1OC", "Potency": "0.469 µM (active)"}, {"smiles": "CCOC(=O)[C@@H](N)Cc1ccc(-c2cc(O[C@H](c3ccc(Cl)cc3-n3ccc(C)n3)C(F)(F)F)nc(N)n2)cc1", "Potency": "11.8 µM (active)"}, {"smiles": "Cc1ccc([N+](=O)[O-])cc1S(=O)(=O)N(C)N=Cc1cnc2ccc(Br)cn12", "Potency": "0.0833 µM (active)"}, {"smiles": "COc1ccc(S(=O)(=O)Nc2cccnc2Nc2ccc(O)cc2)cc1", "Potency": "1.48 µM (active)"}, {"smiles": "O=[N+]([O-])c1cn2c(n1)OC[C@@H](OCc1ccc(OC(F)(F)F)cc1)C2", "Potency": "8.33 µM (active)"}, {"smiles": "Cn1cc(CNCC2CCN(c3ncc(C(=O)NO)cn3)CC2)c2ccccc21", "Potency": "0.0418 µM (active)"}, {"smiles": "CCN(CC)CCCCNc1ncc2c(n1)N(C)C(=O)N(c1c(Cl)c(OC)cc(OC)c1Cl)C2", "Potency": "9.35 µM (active)"}, {"smiles": "C#C[C@]1(O)CC[C@@H]2[C@@H]3CCc4cc(O)ccc4[C@H]3CC[C@@]21C", "Potency": "14.8 µM (active)"}, {"smiles": "CCNC(=O)c1cc2c(-c3cc(OCCN4CCCC4)c(Cl)cc3Cl)nc(N)nc2s1", "Potency": "2.96 µM (active)"}, {"smiles": "Oc1ccc(-c2ccc(-c3cc(Nc4cccc(CNC5CC5)c4)n[nH]3)cc2)c(O)c1", "Potency": "2.35 µM (active)"}, {"smiles": "COc1ccc(S(=O)(=O)Nc2cc(-c3c(O)ccc4ccccc34)c(O)c3ccccc23)cc1", "Potency": "16.6 µM (active)"}, {"smiles": "O=C(O)c1ccc(Nc2ncc3c(n2)-c2ccc(Cl)cc2C(c2c(F)cccc2F)=NC3)cc1", "viability (% of control)": "120% (inactive)"}, {"smiles": "c1ccc2c(Oc3nc(Nc4ccc(N5CCOCC5)cc4)c4ncn(C5CCCCC5)c4n3)cccc2c1", "Potency": "13.2 µM (active)"}, {"smiles": "c1cncc(CN2CCC(n3ncc4c(N5CCOCC5)nc(-c5ccc6[nH]ccc6c5)nc43)CC2)c1", "Potency": "7.43 µM (active)"}, {"smiles": "COc1ccc(C=Cc2cc(OC)c(OC)c(OC)c2)cc1NC(=O)[C@H](N)CO", "Potency": "0.0187 µM (active)"}, {"smiles": "CC(C)C[C@H](NC(=O)CNC(=O)c1cc(Cl)ccc1Cl)B1OC(=O)CC(CC(=O)O)(C(=O)O)O1", "note": "(stereo not given in full)", "Potency": "6.62 µM (active)"}, {"smiles": "O=C(O)C[C@H](O)C[C@H](O)C=Cc1c(C2CC2)nc2ccccc2c1-c1ccc(F)cc1", "Potency": "14.8 µM (active)"}, {"smiles": "CC(O)(C#Cc1ccc2c(c1)N(c1nc(N)ncc1Cl)CC2)c1nccs1", "note": "(stereo not given)", "Potency": "20.9 µM (active)"}, {"smiles": "NC(=O)Nc1cc(-c2ccc(CN3CCOCC3)cc2)sc1C(N)=O", "Potency": "6.62 µM (active)"}, {"smiles": "CCNC(=O)Nc1ccc(-c2nc3c(c(N4CCOC[C@H]4C)n2)CCN(C2COC2)C3)cc1", "Potency": "0.418 µM (active)"}, {"smiles": "CC(=O)O[C@]1(C(C)=O)CC[C@H]2[C@@H]3C=C(C)C4=CC(=O)CC[C@]4(C)[C@@H]3CC[C@@]21C", "Potency": "18.7 µM (active)"}, {"smiles": "Cn1cc(C2=C(c3c4n(c5ccccc35)CCC(CN)C4)C(=O)NC2=O)c2ccccc21", "note": "(stereo not given)", "Potency": "20.9 µM (active)"}, {"smiles": "Oc1cc(-c2nc(-c3ccccc3)[nH]c2-c2ccncc2)ccc1Cl", "Potency": "18.7 µM (active)"}, {"smiles": "C=C1C(=O)O[C@H]2[C@@H]1CCC(C)=CCC[C@@]1(C)O[C@@H]21", "Potency": "13.2 µM (active)"}, {"smiles": "C[C@]12CC[C@@H]3c4ccc(O)cc4CC[C@H]3[C@H]1CC[C@H]2O", "Potency": "16.6 µM (active)"}, {"smiles": "COC(=O)C1C2CC3c4[nH]c5cc(OC)ccc5c4CCN3CC2CC(OC(=O)c2cc(OC)c(OC)c(OC)c2)C1OC", "note": "(stereo not given)", "Potency": "20.9 µM (active)"}, {"smiles": "COc1cccc2c1C(=O)c1c(O)c3c(c(O)c1C2=O)C[C@@](O)(C(=O)CO)C[C@@H]3O[C@H]1C[C@H](N)[C@@H](O)[C@H](C)O1", "Potency": "0.469 µM (active)"}, {"smiles": "CO[C@@H]1[C@@H](O)[C@H](O)[C@@H](n2c3c(Cl)cccc3c3c4c(c5c6cccc(Cl)c6[nH]c5c32)C(=O)NC4=O)O[C@@H]1CO", "Potency": "5.9 µM (active)"}, {"smiles": "CCCCCCCCCCCC(CC1OC(=O)C1CCCCCC)OC(=O)C(CC(C)C)NC=O", "note": "(stereo not given)", "Potency": "20.9 µM (active)"}, {"smiles": "Cc1nc(NC(=O)N2CCC[C@@H]2C(N)=O)sc1-c1ccnc(C(C)(C)C(F)(F)F)c1", "Potency": "0.59 µM (active)"}, {"smiles": "COc1ccc2c(c1OC)C(=O)OC2[C@H]1c2c(cc3c(c2OC)OCO3)CCN1C", "note": "(stereo not given in full)", "Potency": "2.64 µM (active)"}, {"smiles": "O=C(C=Cc1ccc(CN(CCO)CCc2c[nH]c3ccccc23)cc1)NO", "Potency": "0.0662 µM (active)"}, {"smiles": "Cc1coc2c1C(=O)C(=O)c1c-2ccc2c(C)cccc12", "Potency": "20.9 µM (active)"}, {"smiles": "COc1ccc(CCC(=O)c2c(O)cc(O[C@@H]3O[C@H](CO)[C@@H](O)[C@H](O)[C@@H]3O[C@@H]3O[C@@H](C)[C@H](O)[C@@H](O)[C@@H]3O)cc2O)cc1O", "viability (% of control)": "144% (inactive)"}, {"smiles": "CCOC(=O)N1CCN([N+]([O-])=NOc2ccc([N+](=O)[O-])cc2[N+](=O)[O-])CC1", "Potency": "3.72 µM (active)"}]}]}
